Values joined by “and” are separate entries in the source; they are usually repeats but may differ in a detail not shown here. Identical values can stand only once. Unmarked numbers belong to inactive results. Records with an inconclusive call do not appear. Active and inactive are the calls of the source. Unless noted, calls follow the shape of the dose curve; as a rule, active = well fitted curve in either direction with a large enough effect (not every such curve was filed as active); inconclusive = small, poorly fitted or top-dose-only effect, or another doubt; inactive = flat fitted curve, though single readings scatter.

This note sets out measurements from PubChem BioAssay (NCATS).

Assay [1] is described as follows: AP1 Signaling Pathway (AID 357).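 Also: ME-180 reporter cells stimulated with EGF at its EC50 level; % is scaled to controls: 0 for no effect and ±100 for the full control effect.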 To be noted: ME-180 AP-1-bla reporter, EGF-induced, beta-lactamase ratio, 5 h. The essentials: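 Titration-series screen for positive or negative modulators of EC50 EGF-induced signaling in ME-180 cells carrying an AP-1-driven beta-lactamase reporter. After 5 hours at 37 degrees Celsius, CCF4 460nm/530nm emission ratio gave %Activity; AC50 values derived.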

Assay [2] has as its target Cytochrome P450 1A2 (Homo sapiens) (UniProt P05177). The experiment in a line: p450-cyp1a2 (AID 410; calls by dose curve; also: potency is read from the fitted curve at half-maximal effect;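 as to activity change, negative = inhibition: -100% = full effect of reference inhibitor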). As to conditions: recombinant CYP1A2, luciferin-ME demethylation, luminescence; series mostly up to 25.6 µM. Summed up:
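O-Demethylation of luciferin 6' methyl ether by human CYP1A2 is monitored as luciferase luminescence. Substrate sits at Km (100uM); enzyme is 20nM. Values are scaled to 57 uM furafylline as maximal inhibition.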

Assay [3] can be described thus: NFAT Signaling Pathway (AID 444).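 Also: carbachol stimulus at about its EC50 of 1 µM final; % is scaled to controls: 0 for no effect and ±100 for the full control effect.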 As to conditions: Jurkat NFAT-bla M1, carbachol, beta-lactamase ratio, 5 h. The essentials:
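Jurkat cells carrying an NFAT-driven β-lactamase reporter and co-transfected muscarinic M1 receptor were treated with compound plus carbachol (1 uM final, an EC50 level) for 5 h at 37 °C. CCF4 loading followed for 1 h at RT; 460/530 nm ratio gave %activity.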

The target of assay [4] is Glucocorticoid receptor (Homo sapiens) (UniProt P04150). Description: GR-GFP Redistribution (AID 450;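 active = compounds whose dose series gives a full or clear partial fitted curve of increased nuclear translocation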; also: potency is read from the fitted curve at half-maximal effect). As to conditions: U2OS GR-GFP nuclear translocation, laser cytometry, 2 h.
Assay [5] deals with Mitogen-activated protein kinase 10 (Mus musculus) (UniProt Q61831). The experiment in a line: JNK3 AlphaScreen Assay (AID 530).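 Also: kinase came from lysate of stimulated human HepG2 cells; % is scaled to controls: 0 for no effect and ±100 for the full control effect.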 As to conditions: JNK3 lysate, c-Jun phosphorylation; series mostly up to 25.6 µM. Summed up: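 Phosphorylation of biotinylated GST-cJun(1-79) at Ser73 is measured by AlphaScreen proximity luminescence. Enzyme is JNK3 in HepG2 lysates activated with interleukin-1beta and tumor necrosis factor alpha; ATP is 10 uM final.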
For orientation: Bead proximity is the source of the signal in Alpha formats.

The target in assay [6] is Lysosomal acid glucosylceramidase (Homo sapiens) (UniProt P04062). The experiment in a line: Glucocerebrosidase-p2 (AID 348; in the data active = potency below about 10 µM; also: potency is read from the fitted curve at half-maximal effect). As to conditions: purified GBA, blue fluorogenic substrate, 40 min. Summed up: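 Normal human glucocerebrosidase (0.2 nM) with blue fluorogenic substrate (80 uM final) in citrate/phosphate pH 5.9 with 10mM sodium taurocholate, 0.01% tween-20; 40 min RT, NaOH/glycine stop; fluorescence Ex 365/Em 440; AC50 from a titration from 0.6 nM upwards.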

A short description of assay [7]: Cell Viability - Jurkat (AID 426;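 active = dose-dependent loss of cell ATP signal giving a full or clear fitted curve, ranked by lower potency value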;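 also: potency is read from the fitted curve at half-maximal effect; cells exposed to compound for 40 hours at 37 °C before ATP read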). To be noted: qHTS. Summed up:
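Cells of the human T-cell leukemia line Jurkat (E6-1) are seeded at 5000 per well, treated with compound across a concentration range for 40 hours at 37 °C, then lysed with CellTiter-Glo; luminescence reports ATP.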

A short description of assay [8]: Cell Viability - N2a (AID 540; active = well fitted curve in the direction sought with a large enough effect; an effect the other way counts as inactive or inconclusive;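 also: potency is read from the fitted curve at half-maximal effect; cells exposed to compound for 40 h at 37 °C; nearly all actives have a fitted effect of over 45% in size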). As to conditions: N2a mouse neuroblastoma cell viability; activity change, negative = cytotoxicity: at 92.2 µM (top of the series). The essentials:
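Cytotoxicity was scored as loss of cellular ATP in N2a cells, a mouse neuroblastoma line. Compounds are applied in a qHTS concentration series for 40 hr at 37 °C.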

Assay [9] can be described thus: Cell Viability - NIH 3T3 (AID 541; active = well fitted curve in the direction sought with a large enough effect; an effect the other way counts as inactive or inconclusive; also: potency is read from the fitted curve at half-maximal effect; nearly all actives have a fitted effect of over 25% in size). As to conditions: NIH 3T3 cell viability, qHTS; activity change, negative = cytotoxicity: at 92.2 µM (top of the series). The essentials: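 Cells seeded at 1000/well, rested 5 hr at 37 °C, then dosed and incubated 40 hr at 37 °C. CellTiter-Glo added, 20 min room temperature, luminescence read. AC50 by Hill fit.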
(In general: In qHTS, concentration-response curves come from the screen itself.)

A short description of assay [10]: Cell Viability - HUV-EC-C (AID 542; active = well fitted curve in the direction sought with a large enough effect; an effect the other way counts as inactive or inconclusive; also: potency is read from the fitted curve at half-maximal effect; nearly all actives have a fitted effect of over 35% in size). As to conditions: HUV-EC-C endothelial cell viability, qHTS; series mostly up to 92.2 µM. Summed up: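 Cells were seeded at 1000 per well and incubated 5 hr at 37 °C before compound addition. After 40 hr at 37 °C, CellTiter-Glo reagent was added for 20 min and luminescence read. AC50 values came from Hill-equation modelling.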

Assay [11] can be described thus: Cell Viability - H-4-II-E (AID 543; active = well fitted curve in the direction sought with a large enough effect; an effect the other way counts as inactive or inconclusive; also: potency is read from the fitted curve at half-maximal effect; nearly all actives have a fitted effect of over 35% in size). To be noted: H-4-II-E rat hepatoma viability; series mostly up to 92.2 µM. The essentials:
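Cells seeded at 1500 per well and rested 5 hr; compounds added; 40 hr incubation at 37 °C; CellTiter-Glo added, 20 min at room temperature; luminescence read. Hill-equation fits gave AC50.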

Assay [12] in a line: Stat Signaling Pathway (AID 446).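 Also: ME-180 cervical cancer cells given 40 pM IL-6 alongside compound; SIE-controlled beta-lactamase reporter measured as 460/530 nm FRET emission ratio; % is scaled to controls: 0 for no effect and ±100 for the full control effect.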 As to conditions: ME-180 (cervical carcinoma) SIE beta-lactamase reporter, IL-6 stimulated, 5 h. The essentials:
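Compound effects on IL-6-induced STAT reporter activity were measured in ME-180 cells. After overnight culture, cells were co-treated with 40 pM IL-6 for 5 hrs before beta-lactamase substrate loading at room temperature.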

Sequence of Glucocorticoid receptor (Homo sapiens) (P04150 whole entry, looked up): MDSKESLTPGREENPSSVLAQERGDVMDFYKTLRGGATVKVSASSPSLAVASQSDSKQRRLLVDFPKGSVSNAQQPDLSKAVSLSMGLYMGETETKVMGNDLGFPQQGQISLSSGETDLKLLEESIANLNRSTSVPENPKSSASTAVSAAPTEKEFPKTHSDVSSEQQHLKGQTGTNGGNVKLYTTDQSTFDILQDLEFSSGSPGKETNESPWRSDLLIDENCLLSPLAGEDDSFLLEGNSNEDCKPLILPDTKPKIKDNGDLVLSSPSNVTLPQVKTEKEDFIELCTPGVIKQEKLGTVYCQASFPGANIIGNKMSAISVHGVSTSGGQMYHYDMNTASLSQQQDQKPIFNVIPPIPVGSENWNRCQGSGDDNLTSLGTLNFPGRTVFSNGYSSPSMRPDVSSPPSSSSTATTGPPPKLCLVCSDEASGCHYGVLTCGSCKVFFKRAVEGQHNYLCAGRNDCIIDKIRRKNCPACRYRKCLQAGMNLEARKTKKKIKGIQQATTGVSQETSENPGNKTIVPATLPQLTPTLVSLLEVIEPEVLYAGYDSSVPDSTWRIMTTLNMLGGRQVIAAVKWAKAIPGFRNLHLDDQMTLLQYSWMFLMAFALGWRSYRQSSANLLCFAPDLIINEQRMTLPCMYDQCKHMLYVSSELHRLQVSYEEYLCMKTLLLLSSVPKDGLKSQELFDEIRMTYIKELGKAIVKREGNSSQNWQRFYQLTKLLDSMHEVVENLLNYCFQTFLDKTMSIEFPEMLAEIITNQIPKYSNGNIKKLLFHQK
Sequence of Cytochrome P450 1A2 (Homo sapiens) (P05177 whole entry, looked up): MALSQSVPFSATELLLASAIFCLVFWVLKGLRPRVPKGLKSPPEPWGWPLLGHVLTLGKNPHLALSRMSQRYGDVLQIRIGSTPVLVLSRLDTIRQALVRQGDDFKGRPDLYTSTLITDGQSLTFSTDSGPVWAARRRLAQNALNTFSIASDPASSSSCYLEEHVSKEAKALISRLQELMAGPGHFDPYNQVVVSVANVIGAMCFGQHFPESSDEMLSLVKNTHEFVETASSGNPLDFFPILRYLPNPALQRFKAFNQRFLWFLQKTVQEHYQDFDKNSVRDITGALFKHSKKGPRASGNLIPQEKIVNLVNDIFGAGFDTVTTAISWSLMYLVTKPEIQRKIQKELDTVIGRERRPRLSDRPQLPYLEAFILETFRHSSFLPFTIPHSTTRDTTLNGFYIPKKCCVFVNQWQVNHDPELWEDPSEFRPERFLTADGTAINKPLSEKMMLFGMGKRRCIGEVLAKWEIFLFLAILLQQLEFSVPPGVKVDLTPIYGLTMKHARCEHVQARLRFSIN
Sequence of Lysosomal acid glucosylceramidase (Homo sapiens) (P04062 whole entry, looked up): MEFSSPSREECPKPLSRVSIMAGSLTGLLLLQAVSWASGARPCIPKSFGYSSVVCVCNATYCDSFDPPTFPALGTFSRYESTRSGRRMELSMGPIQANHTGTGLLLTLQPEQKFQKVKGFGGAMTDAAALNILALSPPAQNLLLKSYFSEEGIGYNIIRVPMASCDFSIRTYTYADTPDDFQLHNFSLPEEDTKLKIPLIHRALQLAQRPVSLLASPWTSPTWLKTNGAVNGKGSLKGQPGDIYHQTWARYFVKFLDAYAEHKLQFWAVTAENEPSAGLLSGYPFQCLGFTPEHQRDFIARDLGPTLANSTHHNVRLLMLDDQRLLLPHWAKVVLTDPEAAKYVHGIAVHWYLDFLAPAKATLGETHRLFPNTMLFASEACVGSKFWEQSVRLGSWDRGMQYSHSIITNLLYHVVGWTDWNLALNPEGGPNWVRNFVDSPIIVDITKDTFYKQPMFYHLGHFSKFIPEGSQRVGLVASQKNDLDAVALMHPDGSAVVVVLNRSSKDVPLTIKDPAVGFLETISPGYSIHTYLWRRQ

Regarding `CC(C)(C(=O)c1cccnc1)c1cccnc1`, the activity change, negative = inhibition in [1] (at 17.2 µM (top of the series)) is 1.77%; in [3] (at 17.2 µM (top of the series)), -2.38%. Moreover, the Potency is 12.6 µM (active) in [2] and above 20.6 µM in [4]. Also, the call in assay [5] was inactive.
Regarding `Oc1ccc(Cl)cc1Sc1cc(Cl)ccc1O`, the Potency in assay [6] was above 11.4 µM; in assay [2] it was 3.98 µM (active); in [7] it was 56.7 µM (active); in [8] it was 31.6 µM (active); in assay [9], 31.6 µM (active); in assay [10] it was 31.6 µM (active). In assay [11], the Potency is 39.8 µM (active). Also, the activity change, negative = inhibition in assay [1] (at 7.69 µM (top of the series)) was -7.34%. The call in [5] was inactive.
Turning to `Cc1cc(N)c2cc(NC(=O)Nc3ccc4nc(C)cc(N)c4c3)ccc2n1`, the Potency in [6] was above 11.4 µM. In addition, the Potency result in assay [2] is “inactive”. For the same compound, the activity change, negative = inhibition in [3] (at 7.69 µM (top of the series)) is -11.7%. Further, in assay [12] (at 7.69 µM (top of the series)), the activity, negative = inhibition was -4.38%. In addition, in [5], the outcome was inactive.
On to `O=C(COc1ccc(Cl)cc1)N1CCN(Cc2ccc3c(c2)OCO3)CC1`, for which the values for the activity change, negative = inhibition in assay [1] (at 17.2 µM (top of the series)) and in assay [3] (at 17.2 µM (top of the series)) were -14.6% and 15.3%, respectively. Moreover, the Potency in assay [2] is 5.01 µM (active). For the same compound, the activity, negative = inhibition in assay [12] (at 17.2 µM (top of the series)) is 1.26%. For the same compound, the compound was called inactive in [5].
Consider `N[C@@H](Cc1cnc[nH]1)C(=O)O`, for which the activity change, negative = inhibition in assay [1] (at 38 µM (top of the series)) is 2.79%; in assay [3] (at 38 µM (top of the series)), -0.542%. The Potency result in assay [2] was “inactive”. Moreover, the Potency in assay [4] was above 46 µM.
Take `CC(O)(P(=O)(O)O)P(=O)(O)O`: the figures for the activity change, negative = inhibition in [1] (at 17.2 µM (top of the series)) and in assay [3] (at 17.2 µM (top of the series)) were -1.23% and -2.6%, respectively. Besides, in assay [2], the Potency entry is “inactive”. For the same compound, the activity, negative = inhibition in assay [12] (at 17.2 µM (top of the series)) was 3.57%. In addition, in [5], the result was inactive.
In the case of `CCCCOc1ccc(C(=O)CCN2CCCCC2)cc1`, the activity change, negative = inhibition in [1] (at 17.2 µM (top of the series)) is 18.2% and 12.3%. For the same compound, the Potency in [2] is 3.16 µM (active). For the same compound, in assay [12] (at 17.2 µM (top of the series)), the activity, negative = inhibition was -25% and -28.6%. For the same compound, the call in [5] was inactive.
As to `CCN1CCC[C@H]1CNC(=O)c1c(OC)ccc(Br)c1OC`, the activity change, negative = inhibition in assay [1] (at 17.2 µM (top of the series)) was -5.77%; in [3] (at 17.2 µM (top of the series)), -26.9%. In assay [2], the Potency result was “inactive”. Also, in assay [5], the compound was called inactive.
Consider `O=C(O)c1cc2cc(Cc3cccnc3)ccc2o1`, for which the activity change, negative = inhibition in [1] (at 38 µM (top of the series)) was -4.5%; in assay [3] (at 38 µM (top of the series)), -0.641%. Further, the Potency entry in [2] is “inactive”. Besides, the activity, negative = inhibition in [12] (at 38 µM (top of the series)) is 6.34%. Moreover, the Potency in assay [4] was above 46 µM. Besides, the compound was called inactive in [5].
For the compound `COc1c2occc2c(OC)c2c(=O)cc(C)oc12`, the activity change, negative = inhibition in assay [1] (at 17.2 µM (top of the series)) is 4.61% and -2.27%; in [3] (at 17.2 µM (top of the series)), 4.03% and 8.21%. Moreover, the Potency in assay [2] was 0.02 µM (active). In addition, the outcome in assay [5] was inactive.
Consider `CC(=O)OCC(=O)[C@@]1(OC(C)=O)[C@@H](C)C[C@H]2[C@@H]3C[C@H](F)C4=CC(=O)C=C[C@]4(C)[C@@]3(F)[C@@H](O)C[C@@]21C`, for which the activity change, negative = inhibition in assay [1] (at 17.2 µM (top of the series)) was -3.12%; in assay [3] (at 17.2 µM (top of the series)) it was 17.4%.
